The source of these data is PubChem BioAssay (NCI).

Common to all, as to test: NCI-60 one-dose screen, 48 h (100 = growth as untreated, 0 = no growth, -100 = all killed)
The test system of one assay is HCT-15 colon. Particulars: 10 µM.
In the next assay the test system is HT29 colon. Particulars: 10 µM.
Another assay deals with SNB-75 CNS. Particulars: 10 µM.
A further assay deals with SNB-19 CNS. Particulars: 10 µM.
The test system of the next assay is U251 CNS. Particulars: 10 µM.
Another assay has as its system SK-MEL-5 melanoma. Particulars: 10 µM.
The next assay deals with UACC-62 melanoma. Particulars: 10 µM unless noted.
The subject of the next assay is LOX IMVI melanoma. Particulars: 10 µM.
A further assay deals with PC-3 prostate. Particulars: 10 µM.
The next assay relates to SK-MEL-28 melanoma. Particulars: 10 µM.

Values joined by “and” are separate entries in the source; they are usually repeats but may differ in a detail not shown here. Identical values can stand only once. The panel holds about 83,000 compounds, 20% with a hit somewhere; the sample as a whole holds those more often.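 The test compound was applied at a single concentration to cells in 96-well plates for 48 hours, and percent growth was recorded.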 Unmarked numbers belong to inactive results. Active and inactive are the calls of the source. How the source made its calls: active means growth percent below 10; inactive means the rest.

For `O=[N+]([O-])c1ccc(N2CCOCC2)c2c1no[n+]2[O-]`, the growth was -19.3% (active) with HCT-15 colon; -29.3% (active) in the assay on HT29 colon; -15.5% (active) with SNB-75 CNS; 28.8% in the assay on SNB-19 CNS; 2.99% (active) in the assay on U251 CNS; 25.4% in the assay on SK-MEL-5 melanoma. In addition, the growth in the assay with UACC-62 melanoma was -24.9% (active); with LOX IMVI melanoma it was -14.3% (active).

With `COc1cc([C@@H]2c3cc4c(c(O)c3C[C@H]3COC(=O)[C@@H]32)OCO4)cc(OC)c1OC`, the growth was 10.2% in the assay with HCT-15 colon; 12.9% in the assay with HT29 colon; 24% with SNB-75 CNS; 7.28% (active) in the assay with SNB-19 CNS; 23.8% in the assay with U251 CNS; -42.8% (active) with SK-MEL-5 melanoma. The values for the growth with UACC-62 melanoma and in the assay on LOX IMVI melanoma were 64.3% and 19.9%, respectively.

`O=C1CCC(=O)N1SC(Cl)(Cl)Cl`: the growth in the assay with HCT-15 colon is 107%; in the assay on HT29 colon, 102%; in the assay with SNB-75 CNS it was 92.1%; in the assay on SNB-19 CNS, 103%; in the assay on U251 CNS it was 118%; with SK-MEL-5 melanoma it was 99.5%. Further, the growth in the assay on UACC-62 melanoma is 106%; in the assay with LOX IMVI melanoma, 108%.

Take `[Cl][Hg][c]1ccc2ccccc2c1`: the growth in the assay with HCT-15 colon is -72.3% (active); in the assay with HT29 colon, -71.3% (active); with SNB-75 CNS it was -85.3% (active); in the assay with SNB-19 CNS, -62.9% (active); in the assay on U251 CNS, 93.1%; in the assay on SK-MEL-5 melanoma, -100% (active). For the same molecule, the growth in the assay with UACC-62 melanoma was -43% (active); in the assay on LOX IMVI melanoma, -100% (active).

On to `O=[N+]([O-])c1cc[n+]([O-])c2ccccc12`, for which the growth with HCT-15 colon was -23.1% (active); with HT29 colon it was -31.4% (active); in the assay with SNB-75 CNS, -82.2% (active); in the assay on SNB-19 CNS, -17.6% (active); with U251 CNS, -26.3% (active); with PC-3 prostate it was -10.8% (active). Besides, the growth in the assay on SK-MEL-5 melanoma was -92.5% (active); in the assay on UACC-62 melanoma, -85.2% (active); in the assay on LOX IMVI melanoma, -73.7% (active); in the assay on SK-MEL-28 melanoma it was -86.9% (active).

For the molecule `COS(=O)(=O)c1ccccc1`, the growth with HCT-15 colon was 108%; in the assay with HT29 colon it was 110%; in the assay on SNB-75 CNS it was 95.2%; in the assay with SNB-19 CNS, 110%; in the assay on U251 CNS it was 96.4%; with SK-MEL-5 melanoma it was 108%. In addition, the growth in the assay on UACC-62 melanoma and in the assay with LOX IMVI melanoma was 102% each time.

For `NC(=O)c1cc([N+](=O)[O-])c(Cl)c([N+](=O)[O-])c1`, the growth with HCT-15 colon was 45.5%; with HT29 colon, -7.93% (active); in the assay with SNB-75 CNS, 98.6%; in the assay on SNB-19 CNS it was 107%; in the assay with U251 CNS, 69.4%; with SK-MEL-5 melanoma, 107%. Moreover, the growth in the assay with UACC-62 melanoma was 100%; in the assay with LOX IMVI melanoma, 24.7%; in the assay on SK-MEL-28 melanoma, 118%.

With `CCCCCCCC[N+]12CN3CN(CN(C3)C1)C2`, the growth is 96.7% in the assay on HCT-15 colon; 112% in the assay with HT29 colon; 89.4% in the assay on SNB-75 CNS; 90.1% in the assay on SNB-19 CNS; 101% in the assay with U251 CNS; 98% in the assay with SK-MEL-5 melanoma. Also, the growth is 91.7% in the assay with UACC-62 melanoma and 97.5% in the assay on LOX IMVI melanoma.

Regarding `COC(=O)C1C(O)C(C)C(O)C(C)/C=C\C=C(C)C(=O)Nc2c(C)c(OC(C)=O)c3c(c2O)C(=O)C(C)=C2OCOC(=C23)C(C)=CC(C)(O)C(O)C(C)C1O` (configuration not stated), the growth in the assay with HCT-15 colon was 43.8%; with HT29 colon, 90.3%; in the assay on SNB-75 CNS, 32.4%; with SNB-19 CNS, 99.1%; in the assay on U251 CNS, 45.9%; with SK-MEL-5 melanoma, 99%. The growth in the assay on UACC-62 melanoma is 97.4%; in the assay with LOX IMVI melanoma it was 78.7%.

Take `COc1ccc2c(ccc3oc([N+](=O)[O-])cc32)c1`: the growth was 5.1% (active) in the assay with HCT-15 colon; -8.59% (active) with HT29 colon; -68.5% (active) in the assay on SNB-75 CNS; 5.8% (active) in the assay with SNB-19 CNS; -8.64% (active) with U251 CNS; 9.56% (active) in the assay with PC-3 prostate. Besides, the growth in the assay on SK-MEL-5 melanoma is -80.4% (active); in the assay on UACC-62 melanoma, -60.2% (active); in the assay on LOX IMVI melanoma, -35.9% (active); in the assay on SK-MEL-28 melanoma it was -39.6% (active).

For the molecule `O=C(CBr)Nc1ccc(Cl)cc1`, the growth in the assay with HCT-15 colon is 17.6%; in the assay on HT29 colon it was 4.44% (active); in the assay on SNB-75 CNS it was 102%; in the assay on SNB-19 CNS it was 88.8%; with U251 CNS it was 86.8%; with SK-MEL-5 melanoma, 78.3%. For the same molecule, the growth in the assay with UACC-62 melanoma was 71.6%; with LOX IMVI melanoma, -57.4% (active).

`O=C(CBr)Nc1ccccc1`: the growth is 55.6% in the assay with HCT-15 colon; 103% in the assay with HT29 colon; 100% with SNB-75 CNS; 94.9% with SNB-19 CNS; 91.6% in the assay with U251 CNS; 97.3% in the assay on SK-MEL-5 melanoma. Further, the growth with UACC-62 melanoma is 99.6%; in the assay with LOX IMVI melanoma it was 9.08% (active).

With `ClCc1ccc2ccccc2n1`, the growth in the assay on HCT-15 colon is 103%; in the assay on HT29 colon, 94.1%; in the assay on SNB-75 CNS it was 81.8%; with SNB-19 CNS, 103%; in the assay on U251 CNS it was 103%; in the assay on SK-MEL-5 melanoma, 91%. Moreover, the growth in the assay with UACC-62 melanoma is 74.9%; with LOX IMVI melanoma, 80.5%.

Turning to `COc1ccc(/C=C\[N+](=O)[O-])cc1OC`, the growth was 53.9% and 17.4% in the assay with HCT-15 colon; 41.3% and 24.7% in the assay on HT29 colon; 65.2% in the assay on SNB-75 CNS; 82.5% and 63.1% in the assay with SNB-19 CNS; 56.2% and 48.6% in the assay with U251 CNS; 72.6% and 56.4% in the assay on SK-MEL-5 melanoma. Moreover, the growth with UACC-62 melanoma was 74.1% and 50%; in the assay with LOX IMVI melanoma it was 2.99% (active) and -69.2% (active).
